ATXN2 expr inh: reduces ATXN2 reporter expression in HEK-293 cells. HEK-293 ATXN2-luciferase reporter, luminescence, 24 h. Potency, µM (doses to about 57 µM), for the others: at the top dose activity change, negative = inhibition, usual class: inhibitors. actives 0.72% (n = 360,000). AID 1745845; further: on the % scale 0 is the no-effect control and ±100 the full control effect; nearly all actives have a fitted effect of over 55% in size
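ATXN2-luciferase reporter cells (luciferase flanked by upstream and downstream ATXN2 gene portions) were treated 24 h at 37 °C with compounds at up to 57 uM. SteadyGlo luminescence gave expression; GF-AFC fluorescence gave viability.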
VP16 counter: inhibits Gal4-VP16 luciferase reporter, ROR gamma counter-screen | Drosophila S2 Gal4-VP16 UAS-luciferase, luminescence, 20 h | Potency, µM (titrated, usually from 53.6 µM), inactives show at the highest dose activity, negative = inhibition, actives largely listed as inhibitors | actives 3.5% (n = 310,000);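 further: Gal4-VP16 expression switched on by copper sulfate through the metallothionein promoter; on the % scale 0 is the no-effect control and ±100 the full control effect; nearly all actives have a fitted effect of over 50% in size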
RORg inh: ROR gamma (mouse) transcription inhibition; P51450; Drosophila S2 Gal4-RORgamma UAS-luciferase reporter, 20 h; Potency, µM (doses to about 53.6 µM), without a hit: top-dose activity change, negative = inhibition, hits mostly inhibitors; actives 5.4% (n = 310,000); AID 2551; further: on the % scale 0 is the no-effect control and ±100 the full control effect; nearly all actives have a fitted effect of over 60% in size
Target sequence (P51450 whole entry, looked up, the tested form may be a part): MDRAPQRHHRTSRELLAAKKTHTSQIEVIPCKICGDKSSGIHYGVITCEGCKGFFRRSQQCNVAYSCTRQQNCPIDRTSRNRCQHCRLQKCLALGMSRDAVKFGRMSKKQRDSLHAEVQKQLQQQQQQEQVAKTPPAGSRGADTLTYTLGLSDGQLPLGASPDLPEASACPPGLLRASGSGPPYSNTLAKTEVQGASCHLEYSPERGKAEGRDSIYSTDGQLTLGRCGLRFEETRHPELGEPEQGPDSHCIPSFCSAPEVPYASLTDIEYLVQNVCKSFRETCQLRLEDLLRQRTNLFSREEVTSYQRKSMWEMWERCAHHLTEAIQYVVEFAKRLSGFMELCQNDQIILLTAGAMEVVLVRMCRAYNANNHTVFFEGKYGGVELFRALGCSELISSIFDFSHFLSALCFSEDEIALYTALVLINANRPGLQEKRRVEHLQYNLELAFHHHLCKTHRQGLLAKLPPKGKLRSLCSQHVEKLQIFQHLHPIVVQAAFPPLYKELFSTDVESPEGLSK
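Stably transfected Drosophila Schneider cells are the test system, with ROR gamma fused to Gal4 and luciferase under UAS control; luminescence is read after 20 hr of 700 uM copper sulfate induction at ambient temperature.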
HepG2 tox: counter-screen for TGF-b inhibitors: cytotoxicity in HepG2 cells | HepG2 CAGA-GFP viability, ATP luminescence, 18 h | Potency, µM (series often up to 46.1 µM), without a hit: at the top dose activity change, negative = cytotoxicity, most hits filed as cytotoxic | actives 0.76% (n = 410,000)
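CellTiter-Glo luminescence gave cytotoxicity after 18 hours at 37 degrees C. The cells were HepG2 CAGA-GFP in 1% FBS DMEM, stimulated with 500 pg/mL TGF-beta after compound addition. %Activity was normalised to no-cell wells (complete cell-killing) and DMSO (no toxicity), and curves were fitted and classified.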
TGFb inhibitor: TGF-b pathway inhibition | Potency, µM (titrated, usually from 46.1 µM), for the others: top-dose activity, negative = inhibition, usual class: inhibitors | HepG2 CAGA-GFP TGF-b/SMAD3 reporter, GFP fluorescence, 18 h; TGF-beta stimulated, 500 pg/mL final | AID 588855 | actives 1.2% (n = 410,000); further: on the % scale 0 is the no-effect control and ±100 the full control effect; nearly all actives have a fitted effect of over 65% in size
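Cell-based qHTS in HEPG2 carrying a CAGA-GFP Smad reporter; compounds added before 500 pg/mL final TGF-beta, 18 h incubation at 37 degrees C, GFP fluorescence quantified per cell by imaging cytometry.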
S2 tox: viability counter-screen for ATXN expression inhibitors; actives 0.49% (n = 400,000); Potency, µM (titrated, usually from 56.7 µM), most hits filed as cytotoxic; S2 cells (HEK-293 line with an ATXN2-luciferase reporter) viability, CellTiter-Fluor protease fluorescence, 24 h; further: nearly all actives have a fitted effect of over 40% in size
An asterisk follows results filed as active; i = inactive; ? = inconclusive; nt = no result shown; [ ] = dose if it differs, or a comment. Hits are enriched below; roughly 6.1% of the tested compounds scored in any of these assays. The call rests on the fitted dose curve; in most records, active means well fitted curve in the direction sought with a large enough effect; inconclusive means small, poorly fitted or top-dose-only effect, or another doubt; inactive means no such curve, though single readings can be large; an effect the other way counts as inactive or inconclusive. Potency means the concentration at half of the fitted maximal effect.

SMILES	ATXN2 expr inh	VP16 counter	RORg inh	HepG2 tox	TGFb inhibitor	S2 tox
CCCOc1ccc(C2c3c(-c4ccccc4O)n[nH]c3C(=O)N2CCc2ccccc2)cc1OCC (centres undefined)	nt	nt	nt	11µM*	11µM*	nt
CCN(C(=O)CSc1ncc2c(n1)-c1cc(Cl)ccc1N(Cc1ccccc1)S2(=O)=O)c1cccc(C)c1	-8%	nt	nt	-17%	-7%	i
CC(=O)N1CCC(N(Cc2ccco2)C(=O)Nc2cccc(C)c2)CC1	-1%	nt	nt	0%	-28%	i
Cc1cc(/C=N/Nc2ncnc(N)c2[N+](=O)[O-])c(C)n1-c1ccccc1	?	6.3µM*	6.3µM*	-31%	-16%	?
Cc1ccc(S(=O)(=O)N2CCN(c3ccnc4cc(Cl)ccc34)CC2)cc1	-9%[11.3 µM]	16µM*	?	2%	?	i
CCCNC(=O)CCC(=O)N1Cc2cccc(OC)c2Oc2ncccc21	8%	nt	nt	1%	-7%	i
Oc1cccc(/C=N/N=C/c2cccc(O)c2O)c1O	21%	?	?	-21%	-13%	?
O=C(NC(=S)Nc1ccc(S(=O)(=O)Nc2nccs2)cc1)c1ccccc1	-19%	-20%	-1%	16µM*	-9%	i
Cn1c(=O)n2n(c1=O)[C@H]1[C@H](O)[C@H]3O[C@@H]3/C(=N/OCc3ccccc3)[C@@H]1CC2	nt	11%[10 µM]	0%[10 µM]	nt	nt	nt
N#CC1=C(N)Oc2n[nH]c(-c3cccs3)c2C1c1ccncc1 (centres undefined)	-21%	3%	-7%	9%	-9%	?
Cc1ccc([N+](=O)[O-])cc1NC(=O)c1ccccc1	-15%	-13%	11%	0%	10%	i
COc1cccc(Cc2n[nH]c(=S)n2Cc2ccco2)c1	-22%	-25%	3.5µM*	2%	6%	i
O=C(NC(NNc1ccc([N+](=O)[O-])cc1)(C(F)(F)F)C(F)(F)F)c1ccccc1Cl	-9%	7%	37%	-22%	?	i
O=C(CSc1ncnc2c1oc1ccccc12)Nc1nc2ccccc2s1	?	?	?	13µM*	?	?
Cc1cc(C(F)(F)F)c2c(N)c(C(=O)NCc3ccc(Cl)cc3)sc2n1	7%	nt	nt	nt	nt	i
Cc1ccc(-c2csc(NC(=S)NC(=O)c3ccco3)n2)cc1	2%	?	5.6µM*	17%	1%	i
O=c1c(O)c(-c2cccs2)oc2ccc(Cl)cc12	-16%	?	11µM*	-1%	37%	nt
CC(C)CC(=O)NC(=S)Nc1ccc(NC(=O)c2ccco2)cc1	1%	-15%	13µM*	20%	7%	i
NNc1nc(Nc2ccccc2)nc(Nc2ccccc2)n1	1%	-24%	16µM*	-9%	-1%	i
C(=C\c1c[nH]c2ccccc12)/c1nccc2ccccc12	nt	nt	nt	11µM*	?	nt
O=C(Nc1ncn[nH]1)c1ccccc1Br	-2%	-15%	0%	8%	-6%	i
Cc1c(C(C)NC(=O)c2cc(COc3cccc4cnccc34)on2)cnn1C (centres undefined)	nt	13µM*	-27%	-22%	-10%	i
S=c1[nH]nc(C2CCCCC2)n1/N=C/c1ccc(Cl)cc1	-6%	7.9µM*	0.35µM*	-48%	?	i
CCSc1ncc(Cl)c(C(=O)Nc2ccc(S(=O)(=O)N(C)c3ccccc3)cc2)n1	-4%	nt	nt	-5%	-29%	i
COc1ccc(-n2nc3cc(C)c(NC(=S)NC(=O)c4ccccc4C)cc3n2)cc1	25%	?	3.2µM*	-21%	16%	i
SMILES	ATXN2 expr inh	VP16 counter	RORg inh	HepG2 tox	TGFb inhibitor	S2 tox
COc1nc(N/N=C/c2ccc(-c3ccccc3[N+](=O)[O-])o2)nc(N2CCOCC2)n1	10%	-20%	13%	-13%	3%	i
c1ccc(OCCNc2nc(NCC3CC3)nc3cc(-c4ccccc4)sc23)cc1	?	nt	nt	-92%	?	16µM*
Cc1cccc(-n2ncc3c2CCCC3NC(=O)C2(C(N)=O)CC2)c1C (centres undefined)	-23%	7.9µM*	?	-16%	0%	i
CCCCC(=O)N/N=C/c1ccc(Sc2cccc3cccnc23)o1	5%	11µM*	5.6µM*	2%	?	i
CCCN(CCC)CCCNC(=O)Cn1ncn2c(cc3sc(CC)cc32)c1=O	nt	nt	nt	-3%	-26%	nt
COc1ccc(N2CCN(C(CNS(=O)(=O)c3c(C)cc(C)cc3C)c3ccco3)CC2)cc1 (centres undefined)	nt	nt	nt	-15%	-18%	nt
CCC(C)(C)c1ccc(Oc2ccc(N)cc2)cc1	6.7µM*	7.9µM*	-13%	-23%	?	i
CCC1=C[C@@H]2CN(C1)Cc1c([nH]c3ccccc13)[C@@](C(=O)OC)(c1cc3c(cc1OC)N(C)[C@@H]1[C@@](O)(C(=O)OC)[C@H](OC(C)=O)[C@]4(CC)C=CCN5CC[C@]31[C@@H]54)C2	?	-8%	9%	nt	nt	nt
Cc1ccc(/C=C/c2onc(C)c2S(=O)(=O)N2CCC(C(=O)NCc3ccc(OC(C)C)cc3)CC2)cc1	nt	nt	nt	9%	-12%	nt
COc1ccc2nc(C)cc(NCc3cccc(C(F)(F)F)c3)c2c1	?	-7%	2%	22µM*	?	i
C/C(=N\NC(=O)c1ccc(NS(=O)(=O)c2cccs2)cc1)c1ccccn1	?	3%	-35%	-73%	1%	i
Cc1cc(C)c2c(=O)cc(CSc3nnc(-c4ccccc4)n3C)[nH]c2c1	-23%	nt	nt	-2%	-37%	?
CCC1C(=O)NCCN1Cc1ccc2c(c1)CN(Cc1ccc(F)c(OC)c1)CCO2 (centres undefined)	nt	nt	nt	nt	nt	i
COc1ccc(-c2cc(N)n(S(=O)(=O)c3ccc(C)cc3)n2)c(OC)c1	-7%	-6%	2%	-23%	-9%	i
Clc1ccccc1N1CCN(Cc2c[nH]c3ccccc23)CC1	-23%	nt	nt	-49%	16µM*	i
Cc1ccc(C#N)c(SCCN2CCCCC2)n1	-7%	2%	16%	-25%	0%	i
COc1cc2c(NC3CCN(C)CC3)nc(N3CCCN(C)CC3)nc2cc1OCCCN1CCCCC1	nt	nt	nt	8%	?	nt
Cc1ccc2nc(-c3ccc(NC(=O)Cc4ccccc4)cc3)sc2c1	48%	nt	nt	9%	15%	i
CN1CCN(CCCNC(=O)c2cc3c(-c4ccc(Cl)cc4)nn(C)c3s2)CC1	4%	-21%	1%	-33%	-6%	i

Screening data from PubChem.
